Laboratory results reported in PubChem BioAssay (Tox21).
Several values for one entry are separate records, joined by “and”; a condition that tells them apart may be missing. Equal values may be shown once. Records with an inconclusive call do not appear. Entries that show only a call come without a potency. Values without a mark were called inactive. Activity calls are given as the source filed them. The call rests on the fitted dose curve; in most records, active means well fitted cell-killing curve with a large enough effect in the repeat runs; inconclusive means weak or mixed curves; inactive means flat fitted curve, though single readings scatter.

Assay: qHTS assay to identify small molecule antagonists of the estrogen related receptor (ERR) signaling pathway from Tox21 library - cell viability counter screen (AID 1224834); further: nearly all actives have a fitted effect of over 30% in size
Details: ERR reporter cells viability, CellTiter-Fluor, 17.5 h; series mostly up to 92.4 µM
Source text: National Center for Advancing Translational Sciences [NCATS]
NIH Chemical Genomics Center [NCGC]
U.S. Environmental Protection Agency [EPA]
National Institutes of Environmental Health Sciences [NIEHS]
National Toxicology Program [NTP]
U.S. Food and Drug Administration [FDA]
Estrogen related receptors (ERRs), the first orphan nuclear receptors discovered, play an important role in the control of cellular energy metabolism. ERRs are required for high-energy production in response to the environmental challenges. ERR-alpha was also identified as an adverse marker for breast cancer progression; ERR-alpha-positive tumors have a poor prognosis. To screen and to identify environmental compounds that perturb the ERR signaling pathways could provide valuable information for potential therapeutic or preventive measures in the treatment of metabolic disease. To differentiate true ERR antagonists or agonist from cytotoxic substances, the assay is multiplexed with cell viability assay.
Tox21 Assay Protocol Summary:
The ERR cells were dispensed at 2,000 cells/5 ul/well in 1536-well white plates using a Multidrop dispenser. After the assay plates were incubated at a 37 C/5% CO2 incubator for 6 hours, 23 nL of compounds dissolved in DMSO, positive and negative controls or DMSO only was transferred to the assay plate by a pin tool. The plates were incubated at 37 C for 17.5 hours. 1 ul/well of CellTiter-Fluor reagent was added into the assay plates using a Flying Reagent Dispenser. After 30-minute incubation at 37 C/5% CO2, the fluorescence intensity in the plates was measured using a ViewLux plate reader.
Potency means the concentration at half of the fitted maximal effect.

SMILES | Potency | viability change, negative = cytotoxic
CC1COC(Cn2cncn2)(c2ccc(Oc3ccc(Cl)cc3)cc2Cl)O1 (stereo not drawn) | 27.3 µM (active) | 
Clc1ccccc1-c1ccccc1Cl | inactive | 
O=C(O)/C=C\C(=O)O | inactive | 
Cc1nnc2n1-c1sc(CCc3ccc(CC(C)C)cc3)cc1C(c1ccccc1Cl)=NC2C (stereo not drawn) | 26.6 µM (active) | 
COc1ccc(C(c2ccc(OC)cc2)C(Cl)(Cl)Cl)cc1 | inactive | 
CCOC(=O)C(O)(c1ccc(Cl)cc1)c1ccc(Cl)cc1 | 49.1 µM (active) | 
Cc1ccc(N(SC(F)(Cl)Cl)S(=O)(=O)N(C)C)cc1 | 30.6 µM (active) | 
c1ccc2c(c1)Sc1ccccc1N2CC1CN2CCC1CC2 (stereo not drawn) | 29.8 µM (active) | 
Cc1ccc2nc3sc(=O)sc3nc2c1 |  | -9.38% [at 19 µM]
O=C(c1ccccc1)C(Cl)Cl | 61.1 µM (active) | 
OCC(c1ccc(Cl)cc1)c1ccc(Cl)cc1 | 48.6 µM (active) | 
CN1CSC(=S)N(C)C1 | 6.08 µM (active) and 13.6 µM (active) | 
CNC(=O)Oc1cc(C)c(SC)c(C)c1 | inactive | 
CCN(CC)C(=O)Cl | inactive | 
CCC1C(=O)OCC1Cc1cncn1C (stereo not drawn) | inactive | 
Oc1c(I)cc(I)cc1I | inactive | 
Cc1cc(C(C)(C)c2ccc(O)c(C)c2)ccc1O | 51.9 µM (active) | 
O=[N+]([O-])c1c(Cl)c(Cl)cc(Cl)c1Cl | inactive | 
CC(N)C(=O)OC(C)(C)Cc1ccc(Cl)cc1 (stereo not drawn) | inactive | 
O=C(O)/C=C/C(=O)O | inactive | 
Nc1ccc([N+](=O)[O-])cc1 | 15.4 µM (active) | 
CO/C=C(/C(=O)OC)c1ccccc1Oc1cc(Oc2ccccc2C#N)ncn1 | 20.6 µM (active) | 
CC(c1ccccc1)(c1ccc(O)cc1)c1ccc(O)cc1 | 61.1 µM (active) | 
ClC(Cl)=C(c1ccc(Cl)cc1)c1ccccc1Cl | inactive | 
CCn1cc(C(=O)O)c(=O)c2ccc(C)nc21 | inactive | 
COc1cc(OC)c(OC)cc1C=O | inactive | 
C[N+]1(C)[C@@H]2CC(OC(=O)[C@H](CO)c3ccccc3)C[C@H]1[C@@H]1O[C@@H]12 (stereo partly drawn) | inactive | 
O=S(=O)(C(Cl)(Cl)Cl)C(Cl)(Cl)Cl | 48.6 µM (active) | 
